± gives the standard deviation. In all, about 8,200 sequences were measured (“pre-steady-state target cleavage rate”: median about 0.024, highest 2% from about 1.3 on). For the sample, the highest values were picked, then their nearest neighbours and some sequences at random.

The test system of this assay is MIWI (PIWIL1) piRISC loaded with L1MC piRNA (30 nt). In words: pre-steady-state target cleavage rate (min^-1); MIWI and MILI are mouse PIWI proteins and EfPiwi is from a freshwater sponge; tags in brackets are library labels; higher = faster piRNA-guided slicing of the target. The conditions noted are these: guide: L1MC piRNA 5'p-UAACUAAAUACUAUGCAAGCUGUAGGUCCU
How it is done:
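Cleave-'n-Seq: a library of target RNAs (target site embedded in constant flanks, ACAGCATTCCGCGTTAGTGATATCCG... 5' flank; DNA-blocked outside the site) at 0.1 nM was incubated with 1 nM active mouse MILI or MIWI piRISC (synthetic 5'-monophosphorylated piRNA guide) with or without 500 nM mouse GTSF1 at 33 °C for 1 min to 16 h. Uncleaved targets were sequenced and normalised to non-target controls, and the pooled three trials were fitted to a burst-and-steady-state model to give the pre-steady-state cleavage rate (min^-1; k3 is constrained to at most 1e-4). Sequence is the target site only; target names encode pairing extent (gX:gY) and contiguous / 1-mismatch / 2-mismatch / bulge geometry. Fits with R² ≤ 0 are excluded.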

Setting [1] is: auxiliary factor: 500 nM mouse GTSF1.
Where [2] appears, read: auxiliary factor: none (no GTSF1).

On to UGGACCUACAGCUUGCAUACUAAUUAGUUA, for which the “pre-steady-state target cleavage rate” value runs as follows: under setting [1], 0.154 ± 0.01; under setting [2], 0.00958 ± 0.0024.

As to AGGACCUACAGCUCUGCAUAGUAUUUAGUUA, the “pre-steady-state target cleavage rate” value under setting [1] came to 1.56 ± 0.1 and the “pre-steady-state target cleavage rate” value under setting [2] was 0.0543 ± 0.014.

With ACGACCUACAGCUUGCAUAGUAUUUAGUUA, the “pre-steady-state target cleavage rate” value under setting [1] was 1.56 ± 0.064 and the “pre-steady-state target cleavage rate” value under setting [2] came out at 0.0997 ± 0.017.

Regarding UCCACCUACAGCUUGCUUAGUUUUUAGUUA, the “pre-steady-state target cleavage rate” value under setting [1] was found to be 0.175 ± 0.017 and the “pre-steady-state target cleavage rate” value under setting [2] came to 0.0103 ± 0.002.

As for UGGACCUACAGCUAGCAUAGUAUUUAGUUA, the “pre-steady-state target cleavage rate” value reads like this: under setting [1], 1.41 ± 0.074; under setting [2], 0.0334 ± 0.0077.

As for UCCUGGUACACGUUGCAUAGUAUUUAGUAA, under setting [1], the “pre-steady-state target cleavage rate” value came out at 0.178 ± 0.041.

Consider AGGACCUACAGGUUGGAUAGUAUUUAGUUA, for which the “pre-steady-state target cleavage rate” value runs as follows: under setting [1], 1.24 ± 0.079; under setting [2], 0.0408 ± 0.0067.

Take UCCUGGAUGUCCUUGCAUAGUAUUUAGCUUA: the “pre-steady-state target cleavage rate” value reads like this: under setting [1], 0.0471 ± 0.0091; under setting [2], 0.00476 ± 0.0022.

UCCACCUACUGCUUGGAUAGUAUUUAGUUA: the “pre-steady-state target cleavage rate” value runs as follows: under setting [1], 1.14 ± 0.049; under setting [2], 0.0503 ± 0.0082.

For the sequence UCAACCUACAGCUUGCAUAGUAUUUAGUUA, the “pre-steady-state target cleavage rate” value amounted to 1.43 ± 0.04 under setting [1] and 0.0646 ± 0.011 under setting [2].

For the sequence AGGACCUACUGCUUGCUUAGUAUUUAGUUA, the “pre-steady-state target cleavage rate” value was 1.39 ± 0.087 under setting [1] and 0.05 ± 0.01 under setting [2].

Turning to UCGACCUACAGGCUUGCAUAGUAUUUAGUUA, the “pre-steady-state target cleavage rate” value came out at 1.07 ± 0.045 under setting [1] and 0.07 ± 0.011 under setting [2].

Turning to UCCUGGUACAGCUUGCAUCGUAUUUAGUUA, the “pre-steady-state target cleavage rate” value reads like this: under setting [1], 0.203 ± 0.024; under setting [2], 0.0269 ± 0.0059.

Regarding UCCUGGAACACCUUGGAUAGUAUUUAGUUA, the “pre-steady-state target cleavage rate” value under setting [1] was determined as 0.286 ± 0.038 and the “pre-steady-state target cleavage rate” value under setting [2] was determined as 0.00651 ± 0.0022.

For the sequence “UCCUGGAUCAGCUUGCAUAGUAUUUAGUUC [g2:g22:cont:t1C]”, the “pre-steady-state target cleavage rate” value under setting [1] amounted to 1.14 ± 0.052 and the “pre-steady-state target cleavage rate” value under setting [2] was found to be 0.0609 ± 0.012.

UGGACCUACAGCAUGCAUAGUAUUUAGUAA: the “pre-steady-state target cleavage rate” value is, setting by setting: under setting [1], 0.977 ± 0.075; under setting [2], 0.0303 ± 0.0065.

With UGGACCUACAGCUUGCAUGUAUUUAGUUA, the “pre-steady-state target cleavage rate” value runs as follows: under setting [1], 0.353 ± 0.055; under setting [2], 0.00423 ± 0.0025.

Regarding UCGACCUUCAGCUUGCAUAGUAUUUAGUAA, the “pre-steady-state target cleavage rate” value runs as follows: under setting [1], 1.05 ± 0.065; under setting [2], 0.043 ± 0.011.

Take UCCUCCCACAGCUUGCAUAGUAUUUAGUUA: the “pre-steady-state target cleavage rate” value reads like this: under setting [1], 1.15 ± 0.04; under setting [2], 0.0641 ± 0.012.

As for UCCUGCAACAGCUAGCAUAGUAUUUAGUUA, the “pre-steady-state target cleavage rate” value under setting [1] worked out at 1.12 ± 0.047 and the “pre-steady-state target cleavage rate” value under setting [2] is 0.0185 ± 0.004.

In the case of UCCUGCUACAGCUCGCAUAGUAUUUAGUUA, the “pre-steady-state target cleavage rate” value is 1.14 ± 0.062 under setting [1] and 0.0391 ± 0.0067 under setting [2].

Consider UGGACCUACAGCUUGCAUAGUAUUAAGAUA, for which the “pre-steady-state target cleavage rate” value was determined as 0.174 ± 0.028 under setting [1] and 0.00558 ± 0.0024 under setting [2].

For the sequence UGGACCUACACCUUGCAUAGUAUAUAGUUA, the “pre-steady-state target cleavage rate” value is, setting by setting: under setting [1], 0.523 ± 0.041; under setting [2], 0.0327 ± 0.007.

Take UCGACCUUCAGCUUGGAUAGUAUUUAGUUA: the “pre-steady-state target cleavage rate” value is 1.49 ± 0.05 under setting [1] and 0.0525 ± 0.0074 under setting [2].

Take UCCUGGAUGUGCUUGCAUAGUAUUUUAGUUA: the “pre-steady-state target cleavage rate” value reads like this: under setting [1], 0.128 ± 0.018; under setting [2], 0.021 ± 0.0069.

On to UGGACCUACAGCUUGCAUACAAUUUAGUAA, for which the “pre-steady-state target cleavage rate” value under setting [1] was 0.00447 ± 0.0027.

For the sequence UCCACCUACAGCAUGCAUAGUAUUUAGAUA, the “pre-steady-state target cleavage rate” value reads like this: under setting [1], 0.423 ± 0.045; under setting [2], 0.00605 ± 0.0027.

Turning to UCCUGCAUACAGCUUGCAUAGUAUUUAGUUA, the “pre-steady-state target cleavage rate” value was 1.63 ± 0.12 under setting [1] and 0.0686 ± 0.013 under setting [2].

On to UCCUGGAACAGGUUGCAUAGUAUUUACUUA, for which the “pre-steady-state target cleavage rate” value was found to be 0.164 ± 0.023 under setting [1] and 0.0109 ± 0.0022 under setting [2].

For the sequence UCCUGGAUGUCGAACGUAUGUAUUUUAGUUA, the “pre-steady-state target cleavage rate” value under setting [1] was < 0.0001.

As for UCGACCUACAGCUUCCAUAGUAAUUAGUUA, the “pre-steady-state target cleavage rate” value under setting [1] is 0.0526 ± 0.017.

For the sequence UCCUGGAUGAGCUACCAUAGUAUUUAGUUA, under setting [1], the “pre-steady-state target cleavage rate” value came to 0.0107 ± 0.0041.

Take UCCACCUAGAGCUUGCUUAGUAUUUAGUUA: the “pre-steady-state target cleavage rate” value runs as follows: under setting [1], 0.549 ± 0.044; under setting [2], 0.0205 ± 0.0044.

Turning to UGGACCUACAGCUUGCAUAGUAUAUUAGUUA, the “pre-steady-state target cleavage rate” value came out at 1.33 ± 0.079 under setting [1] and 0.0409 ± 0.0089 under setting [2].

For AGGACCUACAGCUUGCAUAGUAUUUAGUUUA, the “pre-steady-state target cleavage rate” value was found to be 1.27 ± 0.067 under setting [1] and 0.11 ± 0.019 under setting [2].

As to UCCUGGUUCAGCUUGCAUAGUUUUUAGUUA, the “pre-steady-state target cleavage rate” value runs as follows: under setting [1], 0.242 ± 0.031; under setting [2], 0.0386 ± 0.0094.

As to UCCUGGUACUGCUUGCAUAGUAAUUAGUUA, the “pre-steady-state target cleavage rate” value under setting [1] amounted to 0.313 ± 0.047 and the “pre-steady-state target cleavage rate” value under setting [2] was 0.0127 ± 0.0034.

Regarding UCCACGUACAGCUUGCAUAGUAUUUAGUUA, the “pre-steady-state target cleavage rate” value runs as follows: under setting [1], 1.35 ± 0.047; under setting [2], 0.0658 ± 0.0097.

Values taken from the supplement of paper PMC10338343.
